Results filed as inconclusive are left out. Some structures have more than one record in an assay (separate samples or runs), and their calls can disagree. Active and inactive are the calls of the source. How the source made its calls, unless noted: active means hit-call score of the fitted dose curve at least 0.9, where 1 is the maximum; inconclusive means response in the unintended direction; inactive means score below 0.9.

The record followed here is PubChem BioAssay (EPA / NIEHS).

The nature of assay [1]: TOX21_p53_BLA_p2_viability: Viability Assessment in the Tox21 HCT-116 p53 Agonism Beta-lactamase Assay, Phase 2 (AID 2283591).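 Further: actives lower the ATP signal meaning cytotoxicity.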 In short, it runs like this:
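HCT116 p53-bla cells, 4000/well, dosed after 5 h plating (217-fold dilution of DMSO stocks) and incubated 16 h at 37C. Viability taken as cellular ATP by CellTiter-Glo luminescence after 30 min RT; signal loss marks cytotoxicity.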

Assay [2] concerns the target Cellular tumor antigen p53 (Homo sapiens) (UniProt P04637). In words: TOX21_p53_BLA_p2_ratio: Tox21 HCT-116 p53 Agonism Beta-lactamase Assay, Ratio, Phase 2 (AID 2283592). In short, it runs like this:
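An inducible beta-lactamase reporter in HCT116 cells signals p53 pathway activation. After 16 h chemical exposure at 37C, cells load CCF4-AM substrate for 2 h at room temperature; activity is the cleaved/uncleaved emission ratio relative to DMSO.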

The nature of assay [3]: TOX21_p53_BLA_p3_viability: Viability Assessment in the Tox21 HCT-116 p53 Agonism Beta-lactamase Assay, Phase 3 (AID 2283593).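 Further: cells exposed to compound for 16 h before reading.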 In a few lines:
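HCT116 cells, 4000/well, dosed 5 h after plating by pin transfer (217-fold dilution from DMSO stock) and incubated 16 h at 37C, 5% CO2. Viability read as ATP luminescence with CellTiter-Glo after 30 min at room temperature.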

The target of assay [4] is Cellular tumor antigen p53 (Homo sapiens) (UniProt P04637). Briefly: TOX21_p53_BLA_p3_ratio: Tox21 HCT-116 p53 Agonism Beta-lactamase Assay, Ratio, Phase 3 (AID 2283596). In a few lines:
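HCT116 p53-bla cells (4000/well) given compound in DMSO (217-fold dilution) after 5 h, incubated 16 h at 37C. CCF4-AM substrate 2 h at room temperature; 460/530 nm emission ratio, gain fitted against DMSO.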

Assay [5] in a line: TOX21_p53_BLA_p4_viability: Viability Assessment in the Tox21 HCT-116 p53 Agonism Beta-lactamase Assay, Phase 4 (AID 2283597).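 Further: hits lower the luminescence signal meaning cytotoxicity.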 In a few lines:
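Compound exposure of HCT116 cells lasts 16 h at 37C, 5% CO2, with DMSO stocks diluted 217-fold. Cellular ATP is then quantified by CellTiter-Glo luminescence after 30 min at room temperature.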

The target of assay [6] is Cellular tumor antigen p53 (Homo sapiens) (UniProt P04637). Briefly: TOX21_p53_BLA_p5_ratio: Tox21 HCT-116 p53 Agonism Beta-lactamase Assay, Ratio, Phase 5 (AID 2283599). In short, it runs like this:
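HCT-116 p53-bla cells (4000/well) plated 5 h, dosed with compound (217-fold DMSO dilution) for 16 h at 37 C; CCF4-AM substrate 2 h at room temperature. Activity is the 460/530 nm emission ratio (405 nm excitation), fitted in gain-of-signal direction versus DMSO.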

A short description of assay [7]: TOX21_p53_BLA_p5_viability: Viability Assessment in the Tox21 HCT-116 p53 Agonism Beta-lactamase Assay, Phase 5 (AID 2283600). In a few lines:
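Counter-readout for cytotoxicity: ATP-dependent luminescence from CellTiter-Glo, read in the beta-lactamase wells after 30 min at RT, following a 16 h compound exposure at 37C.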

The target in assay [8] is Cellular tumor antigen p53 (Homo sapiens) (UniProt P04637). Briefly: TOX21_p53_BLA_p4_ratio: Tox21 HCT-116 p53 Agonism Beta-lactamase Assay, Ratio, Phase 4 (AID 2283601). In a few lines:
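HCT-116 p53 beta-lactamase reporter cells (4000/well) preincubated 5 h, then compound (217-fold dilution of DMSO stock) for 16 h at 37C. CCF4-AM substrate added 2 h at room temperature; 460/530 nm emission ratio fitted upward versus DMSO.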

A short description of assay [9]: CCTE_Shafer_MEA_dev_firing_rate_mean: CCTE's Neural Network Formation Assay for Mean Firing Rate, Shafer Lab (AID 2284031; active means hit-call score of the fitted dose curve at least 0.9, where 1 is the maximum; inactive means score below 0.9). In short, it runs like this: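 Primary rat cortical neurons on 48-well MEA plates, exposed from plating day 0 with dosing renewed on DIV 5 and 9. Mean well firing rate over active electrodes, recorded days 5, 7, 9, 12, summarised as trapezoidal AUC.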

A short description of assay [10]: CCTE_Shafer_MEA_dev_per_burst_spike_percent: CCTE's Neural Network Formation Assay for Percent of Spikes in a Burst, Shafer Lab (AID 2284032; active means hit-call score of the fitted dose curve at least 0.9, where 1 is the maximum; inactive means score below 0.9). In a few lines:
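Rat primary cortical neurons on 16-electrode MEA wells, dosed from plating day 0 for 12 days with renewal on DIV 5 and 9; spikes-in-bursts percentage averaged over bursting electrodes, collapsed as AUC across days 5, 7, 9, 12; loss direction versus DMSO.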

Assay [11] can be described thus: CCTE_Shafer_MEA_dev_burst_rate: CCTE's Neural Network Formation Assay for Burst Rate, Shafer Lab (AID 2284042; active means hit-call score of the fitted dose curve at least 0.9, where 1 is the maximum; inactive means score below 0.9). In a few lines:
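Primary rat cortical neurons on PEI-coated 48-well MEA plates (laminin added with cells at plating) (16 electrodes/well), exposed from plating to day 12, dosing renewed at DIV 5 and 9. Burst rate averaged over active electrodes, recorded DIV 5, 7, 9, 12, summarized as AUC; loss versus DMSO.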

A short description of assay [12]: CCTE_Shafer_MEA_dev_per_burst_interspike_interval: CCTE's Neural Network Formation Assay for Burst Interspike Interval, Shafer Lab (AID 2284044; active means hit-call score of the fitted dose curve at least 0.9, where 1 is the maximum; inactive means score below 0.9;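 further: mean spike spacing inside bursts as AUC over recordings on days 5 7 9 12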). In a few lines:
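Developmental network-formation MEA in primary rat cortical cultures with exposure spanning days 0–12. Within-burst ISI is averaged per well and integrated across recording days by area under the curve, with DMSO as negative control baseline.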

A short description of assay [13]: CCTE_Shafer_MEA_dev_burst_duration_mean: CCTE's Neural Network Formation Assay for Mean Burst Duration, Shafer Lab (AID 2284045; active means hit-call score of the fitted dose curve at least 0.9, where 1 is the maximum; inactive means score below 0.9). In a few lines: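 Primary rat cortical neurons on 48-well 16-electrode MEA plates, exposed from day 0 with renewal at DIV 5 and 9; spontaneous activity recorded on days 5, 7, 9, 12. Well-mean burst duration across bursting electrodes, collapsed as trapezoidal AUC; DMSO baseline.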

The nature of assay [14]: CCTE_Shafer_MEA_dev_interburst_interval_mean: CCTE's Neural Network Formation Assay for Mean Interburst Interval, Shafer Lab (AID 2284046; active means hit-call score of the fitted dose curve at least 0.9, where 1 is the maximum; inactive means score below 0.9;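 further: well-mean interburst interval of bursting electrodes as AUC over four recording days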). In a few lines: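 Recordings on days 5, 7, 9 and 12 give well-mean interburst interval across actively bursting electrodes, summarized as area under the curve. Cultures: rat cortical neurons, continuous exposure from day 0, compound renewed at feeds; decrease analyzed versus DMSO.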

Assay [15] in a line: CCTE_Shafer_MEA_dev_inter_network_spike_interval_mean: CCTE's Neural Network Formation Assay for Mean Inter-network Spike Interval, Shafer Lab (AID 2284047; active means hit-call score of the fitted dose curve at least 0.9, where 1 is the maximum; inactive means score below 0.9). In short, it runs like this:
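Primary rat cortical neurons on 16-electrode MEA wells, exposed from plating day 0 through DIV 12, compound renewed at DIV 5 and 9 media changes. Mean interval between network-spike peaks recorded DIV 5, 7, 9, 12; collapsed as trapezoidal AUC, fitted downward versus DMSO.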

The nature of assay [16]: CCTE_Shafer_MEA_dev_network_spike_number: CCTE's Neural Network Formation Assay for Number of Network Spikes, Shafer Lab (AID 2284048; active means hit-call score of the fitted dose curve at least 0.9, where 1 is the maximum; inactive means score below 0.9;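 further: synchronized bursts across electrodes counted on days 5 7 9 12 and integrated as AUC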). In short, it runs like this:
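Primary rat cortical neurons on PEI/laminin 48-well MEA plates, dosed from plating day 0 for 12 days, renewed at DIV 5 and 9. Network spike counts recorded DIV 5, 7, 9, 12, collapsed as trapezoidal AUC; DMSO baseline.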

Assay [17] in a line: CCTE_Shafer_MEA_dev_spike_duration_mean: CCTE's Neural Network Formation Assay for Mean Spike Duration, Shafer Lab (AID 2284051; active means hit-call score of the fitted dose curve at least 0.9, where 1 is the maximum; inactive means score below 0.9;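 further: mean network spike duration pooled as area under curve over DIV 5 to 12 recordings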). In short, it runs like this: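 Primary rat cortical neurons on 16-electrode MEA wells (PEI-coated, laminin in plating drop), exposed from plating through DIV 12 with compound renewed at DIV 5 and 9. Mean network-spike duration recorded DIV 5, 7, 9, 12; trapezoidal AUC across days, DMSO baseline.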

Assay [18] can be described thus: CCTE_Shafer_MEA_dev_network_spike_duration_std: CCTE's Neural Network Formation Assay for Standard Deviation of Network Spike Duration, Shafer Lab (AID 2284052; active means hit-call score of the fitted dose curve at least 0.9, where 1 is the maximum; inactive means score below 0.9;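 further: area under curve of spike duration SD across recording days 5 to 12; hits are decreases in network spike duration SD versus DMSO vehicle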). In short, it runs like this: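 Primary rat cortical neurons on PEI-coated 16-electrode MEA wells, exposed from plating day 0 through day 12 with compound renewed at DIV 5 and 9. Network spike duration SD recorded on days 5, 7, 9, 12, collapsed as trapezoidal AUC; loss-of-signal fit versus DMSO.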

The nature of assay [19]: CCTE_Shafer_MEA_dev_per_network_spike_spike_number_mean: CCTE's Neural Network Formation Assay for Mean Number of Spikes in a Network Spike, Shafer Lab (AID 2284053; active means hit-call score of the fitted dose curve at least 0.9, where 1 is the maximum; inactive means score below 0.9). In a few lines:
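Primary rat cortical neurons on 48-well, 16-electrode MEA plates were exposed from plating to DIV 12, with dosing renewed on DIV 5 and 9. Spikes per network spike (0.05 s peak window) were recorded on DIV 5, 7, 9 and 12 and collapsed as trapezoidal AUC versus DMSO.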

Assay [20] can be described thus: CCTE_Shafer_MEA_dev_per_network_spike_spike_percent: CCTE's Neural Network Formation Assay for Percent of Spikes in a Network Spike, Shafer Lab (AID 2284054; active means hit-call score of the fitted dose curve at least 0.9, where 1 is the maximum; inactive means score below 0.9). In a few lines:
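Rat primary cortical neurons were grown on 48-well MEA plates (16 electrodes/well), exposed from plating day 0 through day 12, with treatment renewed on DIV 5 and 9. Percent of spikes within 0.05 s network-spike peaks was measured, summarised as AUC across days 5, 7, 9, 12.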

The nature of assay [21]: CCTE_Shafer_MEA_dev_LDH: CCTE's Lactate Dehydrogenase Assay for Cytotoxicity in the Neural Network Formation Assay, Shafer Lab (AID 2284068).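 Further: exposure for twelve days from plating with re-dosing on DIV 5 and 9.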 In short, it runs like this:
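Primary rat cortical neurons were plated on PEI/laminin MEA plates and exposed from day 0 for twelve days, with compound renewed at DIV 5 and 9. Cytotoxicity was determined by spectrophotometric LDH assay relative to DMSO.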

Assay [22] in a line: CCTE_Shafer_MEA_dev_mutual_information_norm: CCTE's Neural Network Formation Assay for Mutual Information Normalization, Shafer Lab (AID 2284091; active means hit-call score of the fitted dose curve at least 0.9, where 1 is the maximum; inactive means score below 0.9). In short, it runs like this: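 Primary rat cortical neurons on PEI-coated 48-well MEA plates, 1.5 x 10^5 cells/well, exposed from day 0 through day 12 with re-dosing at DIV 5 and 9. Mutual information between electrodes recorded days 5, 7, 9, 12; trapezoidal AUC, loss-of-signal fit versus DMSO.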

The nature of assay [23]: CCTE_Shafer_MEA_dev_correlation_coefficient_mean: CCTE's Neural Network Formation Assay for Mean Correlation Coefficient, Shafer Lab (AID 2284093; active means hit-call score of the fitted dose curve at least 0.9, where 1 is the maximum; inactive means score below 0.9). In a few lines: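 Spontaneous activity recorded on days 5, 7, 9 and 12 post-plating; pairwise spike correlations are averaged across active electrodes and collapsed to an area-under-curve. Rat cortical cultures are dosed from plating through 12 days, with compound renewed at media changes.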

Assay [24] in a line: CCTE_Harrill_HTTr_Viability_MCF7: CCTE's 6-hour Cell Viability Assessment for the High-Throughput Transcriptomics (HTTr) Platform, in MCF-7 cells cultured in DMEM + 10% fetal bovine serum, Harrill Lab (AID 2284010; active means hit-call score of the fitted dose curve at least 0.9, where 1 is the maximum; inactive means score below 0.9). In a few lines:
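MCF-7 cells in DMEM + 10% FBS, 384-well, exposed 6 h to an eight-point dilution series. Membrane integrity scored by high-content imaging of propidium iodide exclusion; bidirectional fit versus DMSO.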

Cellular tumor antigen p53 (Homo sapiens), sequence (P04637 whole entry, looked up): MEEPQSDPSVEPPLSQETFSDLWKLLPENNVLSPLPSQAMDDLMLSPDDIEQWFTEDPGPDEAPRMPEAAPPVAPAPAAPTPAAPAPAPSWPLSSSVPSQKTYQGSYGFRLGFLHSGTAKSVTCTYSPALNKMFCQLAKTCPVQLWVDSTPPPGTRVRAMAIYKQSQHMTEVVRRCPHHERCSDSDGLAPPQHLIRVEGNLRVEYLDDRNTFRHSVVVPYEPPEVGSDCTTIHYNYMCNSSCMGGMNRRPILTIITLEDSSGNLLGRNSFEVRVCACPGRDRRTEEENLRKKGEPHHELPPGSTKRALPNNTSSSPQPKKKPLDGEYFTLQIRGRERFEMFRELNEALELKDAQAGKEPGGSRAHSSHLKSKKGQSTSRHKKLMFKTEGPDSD

With `CN[C@@H]1C[C@@H](c2ccc(Cl)c(Cl)c2)c2ccccc21`, the outcome in [1], in assay [2], in [3], in [4], in [6] and in assay [7] was inactive. The result in [8] was inactive. Further, the AC50 in [5] was 33.9 µM (active).

Consider `CCC1(c2ccccc2)C(=O)NC(=O)NC1=O`, for which the compound was called inactive in assay [1], in assay [2], in assay [3], in [4], in assay [5] and in assay [6]. For the same compound, the compound was classed as inactive in [7], in [9], in assay [10], in [11], in assay [12] and in [13]. For the same compound, the call in assay [14], in [15], in assay [16], in [17], in [18] and in [19] was inactive. The result in assay [20], in [21], in [22] and in assay [23] was inactive.

For `O=C(O)c1nn(Cc2ccc(Cl)cc2Cl)c2ccccc12`, the outcome in [1], in assay [2], in assay [3], in assay [4], in assay [5] and in assay [6] was inactive. Further, the result in [7] and in assay [8] was inactive. The AC50 in [8] was 81.2 µM (active).

Regarding `Oc1ccc(C2(c3ccc(O)cc3)CCCCC2)cc1`, the half-maximal activity concentration (AC50) in [1] is 72.1 µM (active); in assay [2], 83.2 µM (active); in [3] it was 44.1 µM (active); in [4], 83.7 µM (active); in assay [5] it was 46.3 µM (active); in [6], 82.3 µM (active). In addition, the concentration at half-maximal activity (AC50) in assay [7] was 74 µM (active); in assay [8], 82.9 µM (active). For the same compound, the outcome in assay [24] was inactive.

Broadly, the AC50 is the midpoint of the concentration-response curve, whichever way the signal moves.
